# Source: PubChem (National Center for Advancing Translational Sciences (NCATS))
# Hits are enriched below; roughly 8.9% of the tested compounds scored in any of these assays.
# D3 antag: antagonists of human D3 dopamine receptor; P35462; D3R cells, DiscoveRx beta-arrestin luminescence, antagonist mode; active compounds read low; max response, negative = inhibition, %; hit rate 2.5% among 360,000; AID 652054; in the data active = max response below about -50%; inconclusive = no clear call, values can overlap the other calls; note: % is set by controls: 0 for no effect and ±100 for the full control effect
# Target sequence (P35462 whole entry, looked up): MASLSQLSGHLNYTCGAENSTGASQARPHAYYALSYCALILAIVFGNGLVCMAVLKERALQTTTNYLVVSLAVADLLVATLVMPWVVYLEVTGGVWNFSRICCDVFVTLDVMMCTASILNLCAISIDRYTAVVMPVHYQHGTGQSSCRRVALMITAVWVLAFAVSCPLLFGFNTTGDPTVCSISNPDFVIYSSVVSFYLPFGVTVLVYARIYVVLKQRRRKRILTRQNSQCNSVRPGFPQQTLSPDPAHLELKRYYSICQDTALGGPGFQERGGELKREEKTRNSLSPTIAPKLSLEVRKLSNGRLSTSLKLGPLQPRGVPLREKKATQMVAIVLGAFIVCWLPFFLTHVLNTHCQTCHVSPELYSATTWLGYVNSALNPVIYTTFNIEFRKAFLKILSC
#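 Cells expressing the human receptor were seeded at 1500 cells/well, incubated overnight at 37 degrees C in 5% CO2, then exposed to library compounds with dopamine controls for 90 minutes at 37 degrees C before luminescent detection.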
# SW480 rereplic: DNA re-replication induction in SW480 cells | hit rate 1.8% among 340,000 | Potency, µM (doses to about 46.1 µM), inactives show at the top dose re-replication activation, most hits filed as activators | SW480 DNA re-replication, Hoechst DNA content imaging, 48 h | AID 624297; note: potency is the fitted concentration of half-maximal effect; % of control where 0% means no effect; nearly all actives have a fitted effect of over 55% in size
#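 Cells (250 per well) received 23 nL compound or DMSO by pin tool and were kept 48 hr at 37 C, 5% CO2. Nuclei were then stained with Hoechst for 40 min and scanned for DNA content.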
# KB-V1 MDR tox: kills drug-selected multidrug resistant KB-V1 cells; KB-V1 MDR cells viability, CellTiter-Glo, 72 h; Potency, µM (series often up to 46.1 µM), actives largely listed as cytotoxic; hit rate 3.4% among 400,000; AID 1347076; note: potency is the fitted concentration of half-maximal effect; % is set by controls: 0 for no effect and ±100 for the full control effect; nearly all actives have a fitted effect of over 60% in size
#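 qHTS viability screen in drug-selected KB-V1 MDR cells: 72 h compound treatment at 37 degrees C, ATP luminescence end point.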
# MCF10A rerep: DNA re-replication induction in MCF 10a cells. Potency, µM (series often up to 46.1 µM), for the others: top-dose activity, positive = re-replication, most hits filed as activators. hit rate 2.9% among 350,000. AID 624296. MCF 10A DNA re-replication, Hoechst nuclear intensity, 48 h; note: potency is the fitted concentration of half-maximal effect; % of control where 0% means no effect; nearly all actives have a fitted effect of over 50% in size
# KB-3-1 tox: kills parental KB-3-1 adenocarcinoma cells. Potency, µM (series often up to 46.1 µM), actives largely listed as cytotoxic. hit rate 1.4% among 400,000. KB-3-1 viability, CellTiter-Glo ATP luminescence, 72 h; note: potency is the fitted concentration of half-maximal effect; % is set by controls: 0 for no effect and ±100 for the full control effect; nearly all actives have a fitted effect of over 60% in size
#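 Here the drug-naive KB-3-1 line serves as comparator for MDR sub-line selectivity; cells received compound titrations, 72 h at 37 °C, then CellTiter-Glo readout.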
# DRD3 agonist: activates the human D3 dopamine receptor. AID 652048. hit rate 0.58% among 410,000. D3R DiscoveRx beta-arrestin cells, luminescence, 90 min. P35462. max activation, %; in the data active = max activation above about 30%; note: 0% is about no effect
#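 Agonist-mode cell screen: cells plated at 1500/well and incubated overnight at 37 °C, then exposed to library compounds for 90 min at 37 °C. Detection reagent was added for 30–60 min at room temperature, and luminescence was read.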
# Numbers without * were called inactive; i = inactive; ? = inconclusive; . = no result given; ! = a repeat was not active; [ ] = another dose, or the depositor's remark. Unless noted, calls come from the whole dose curve; as a rule, active = well fitted curve in the direction sought with a large enough effect; inconclusive = small, poorly fitted or top-dose-only effect, or another doubt; inactive = no such curve, though single readings can be large; an effect the other way counts as inactive or inconclusive.
SMILES,D3 antag,SW480 rereplic,KB-V1 MDR tox,MCF10A rerep,KB-3-1 tox,DRD3 agonist
Nc1ccccc1OC1=NS(=O)(=O)c2ccccc21,.,.,i,.,?,.
O=C(NCc1ccc(Cl)cc1)c1ccc(CSCc2cccc(Cl)c2)o1,.,.,i,.,i,5.9
O=C(NCc1cccnc1)c1ccc2sc([C@H]3C[C@H](O)[C@@H](CO)O3)nc2c1,-68.6*,.,i,.,i,-3.8
CCN(CC)c1ccc2nc3ccc(N)cc3[n+](-c3ccccc3)c2c1,-56.3*,?,?,?,0.731µM*,-10.2
CNc1nc(SC)nc2ccccc12,-15.6,-69.2%,i,-39.0%,i,-11.8
COC(=O)c1cc2sccc2n1Cc1c(C)cc(C)cc1C,.,.,i,.,i,-5.2
CCS(=O)(=O)N1Cc2ccccc2CC1C(=O)Nc1nc(C)cs1 (stereo unspecified),4.4,-13.4%,?,5.4%[9.22 µM],i,1.4
CN(C)CCN[C@H]1CCC2C3CC=C4C[C@@H](O)CC[C@]4(C)C3CC[C@@]21C (stereo partly specified),7.8,?,i,20.6µM*,i,-2.3
COc1ccc(CNc2oc(/C=C/c3cccc(OC)c3)nc2C#N)cc1,.,.,i,.,i,-9.9
COc1cccc(/C=C/c2nc(S(=O)(=O)c3ccccc3)c(N(C)C)o2)c1,15.5,?,i,11.6µM*,i,6.0
CC(=O)c1cccc(NCc2ccccc2-c2nnc(-c3ccccc3)o2)c1,.,.,i,.,i,14.4
CCCN(CCC)S(=O)(=O)c1ccc(N2CCCC2=O)c([N+](=O)[O-])c1,12.0,-5.3%,20.6µM*,1.0%,i,-0.2
COC(=O)c1cnc(SCc2ccc(Cl)cc2)n1C,8.3,0.9%,i,-10.0%,i,1.1
CCC(c1nnc(SCC(=O)Nc2ccc(NC(C)=O)cc2)n1Cc1ccccc1)N(C)C (stereo unspecified),3.5,0.7%,i,1.2%,i,3.8
Cc1ccccc1CSc1ncc(Cl)c(C(=O)Nc2nc3ccc(F)cc3s2)n1,.,.,i,.,i,-14.2
CC(Nc1cc(N2CCN(C(=O)C(C)(C)C)CC2)ccc1[N+](=O)[O-])c1ccccc1 (stereo unspecified),?,14.8%,10.3µM*,17.8%,?,-0.7
CCOC(=O)N1CCN(Cc2nc3cc(NC(=O)C(C)C)ccc3n2C(C)C)CC1,.,.,i,.,0.651µM*,-14.7
NC(=O)N/N=C/c1ccc(-c2ccc(S(=O)(=O)Nc3ncccn3)cc2)o1,-13.7,-3.3%,i,2.1%,i,0.1
COc1cc(CCC(=O)Nc2ccc(Br)c(C(F)(F)F)c2)cc(OC)c1OC,20.9,15.9%,?,?,i,6.4
Cc1cc(Cl)nc2nc(Cl)ccc12,.,.,i,.,i,.
CCCOc1ccc(C(=O)Nc2ccc(-c3cc4ccccc4oc3=O)c(C)c2)cc1,.,.,?,.,10.3µM*,3.6
Cc1ccc2nc3c(cc(C(=O)NCCc4ccccc4)c(=N)n3CCCN3CCOCC3)c(=O)n2c1,-1.8,4.61µM*,i,4.61µM*,i,-0.4
CCCCn1c(Oc2ccc(C(=O)OC)cc2)nc2c1c(=O)n(C)c(=O)n2C,36.6,-7.4%,16.4µM*,-36.3%,i,-6.3
CC(=O)N1CCC2(CC1)CC(=O)c1cc(OCC(=O)NCc3ccc(C)cc3)ccc1O2,12.7,0.6%,18.4µM*,17.1%,i,11.8
COc1ccc(N(CC(=O)N2CCN(c3ccc(F)cc3)CC2)S(=O)(=O)c2c(C)nn(C)c2C)cc1,.,.,i,.,i,6.4
SMILES,D3 antag,SW480 rereplic,KB-V1 MDR tox,MCF10A rerep,KB-3-1 tox,DRD3 agonist
COCCn1c(=O)c2c(nc3n2CCCN3CCc2ccccc2)n(C)c1=O,14.3,-4.9%,i,?,i,102.4*
Cc1ccc(C(=O)/C=C/C(=O)c2ccc(C)cc2)cc1,-22.1,-3.1%,i,3.66µM*,i,-17.4
O=S(=O)(Nc1ccon1)c1cc(Cl)ccc1Cl,4.7,3.1%,i,3.3%,i,0.8
Nc1c(C(=O)Nc2ccccc2)sc2nc(-c3ccco3)ccc12,-9.0,?,?,18.4µM*,?,-3.5
CCOc1ccc(S(=O)(=O)Nc2ccccc2SC)cc1,-64.6*,6.2%,16.4µM*,-9.0%,?,-17.2
Cc1cccc(NC(=O)Nc2ccc(Oc3c(F)c(F)c(F)c(F)c3F)cc2)c1,-116.8*,-2.4%,i,0.0%,i,-2.9
Cc1cc2c(cc1C)NC(c1c(C)n(C)n(-c3ccccc3)c1=O)C1=C(CC(C)(C)CC1=O)N2 (stereo unspecified),-92.9*,-2.8%,i,11.2µM*,i,-1.6
O=C(CCN1C(=O)/C(=C/c2ccc(Cl)cc2)SC1=S)Nc1cccc(C(=O)O)c1,-27.6,-5.5%,i,12.9%,i,9.9
CC(C)NC(=O)CCCc1ccccc1,-23.6,-5.2%,i,11.8%,i,-14.6
Cc1cccc2cc(CN(Cc3nnnn3C3CCCC3)C3CCCCC3)c(=O)[nH]c12,-19.2,?,23.1µM*,?,i,-6.8
C#CCN[C@@H]1CCc2ccccc21,.,0.7%,.,0.1%,.,-2.7
CCCCCCCCN1C(=O)[C@H](CC(=O)NCCCC)C[C@@]2(C(=O)OC)CCCCC=C12,16.7,.,?,.,i,0.1
CCc1ccc(NC(=O)CN(Cc2ccccc2)S(=O)(=O)c2ccc3nc(C)sc3c2)cc1,.,.,i,.,i,-6.3
O=C(/C=C/c1cccs1)N1CCN(Cc2ccc3c(c2)OCO3)CC1,-10.0,-1.2%,18.4µM*,10.9%,i,-5.4
O=C(Oc1ccc(F)cc1)c1nc(SCc2ccccc2F)ncc1Cl,.,.,.,.,.,-14.4
O=C(N/C(=C/c1ccc(Br)cc1)C(=O)N1CCCCC1)c1ccccc1F,-57.1*,?,.,6.9%,.,-20.4
Cc1nc(N)sc1-c1csc(Nc2ccccc2)n1,-55.5*,?,i,?,i,3.4
CCCC1(CCC)NC(=O)N(CC(=O)N2CCc3ccccc32)C1=O,-18.7,0.5%,16.4µM*,-1.2%,i,-0.5
O=[N+]([O-])c1cc(-c2nc(-c3ccccc3)no2)ccc1N1CCCC1,.,.,i,.,i,2.7
Cc1ccc(CCC(=O)Nc2cc(Cl)ccc2Cl)o1,5.5,6.5%,i,-1.5%,i,-9.3
Cc1cc(NS(=O)(=O)c2ccc(NC(=O)COc3ccc(Br)cc3)cc2)nc(C)n1,-20.0,?,?,18.4µM*,?,0.1
